{"source": "PubChem BioAssay (NCATS)", "note": "Records with an inconclusive call do not appear. A number with no mark means an inactive call. Active and inactive are the calls of the source. Calls follow the shape of the dose curve; as a rule, active = well fitted curve in the direction sought with a large enough effect; inconclusive = small, poorly fitted or top-dose-only effect, or another doubt; inactive = no such curve, though single readings can be large; an effect the other way counts as inactive or inconclusive."}
{"target": "Glutaminase kidney isoform, mitochondrial (Homo sapiens) (UniProt O94925)", "sequence (O94925 whole entry, looked up, canonical isoform)": "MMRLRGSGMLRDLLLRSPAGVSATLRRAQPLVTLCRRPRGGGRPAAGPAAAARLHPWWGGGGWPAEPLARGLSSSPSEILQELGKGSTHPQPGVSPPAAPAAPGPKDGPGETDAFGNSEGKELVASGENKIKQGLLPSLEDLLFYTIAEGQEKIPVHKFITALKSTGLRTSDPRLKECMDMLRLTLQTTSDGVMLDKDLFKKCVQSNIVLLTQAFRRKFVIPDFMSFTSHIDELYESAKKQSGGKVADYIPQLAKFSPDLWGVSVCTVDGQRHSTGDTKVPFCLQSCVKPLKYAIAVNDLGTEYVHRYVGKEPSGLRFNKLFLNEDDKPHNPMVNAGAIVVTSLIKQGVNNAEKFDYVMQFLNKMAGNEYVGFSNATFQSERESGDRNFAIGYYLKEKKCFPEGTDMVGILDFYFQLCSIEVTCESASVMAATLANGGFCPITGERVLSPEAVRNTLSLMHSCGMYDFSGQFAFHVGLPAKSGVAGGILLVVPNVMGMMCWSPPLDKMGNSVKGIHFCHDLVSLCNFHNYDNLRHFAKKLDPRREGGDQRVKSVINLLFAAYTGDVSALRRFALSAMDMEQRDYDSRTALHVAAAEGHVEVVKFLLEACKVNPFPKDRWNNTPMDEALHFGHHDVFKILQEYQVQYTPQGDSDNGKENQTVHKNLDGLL", "assay": "qHTS for Inhibitors of Glutaminase (GLS): LOPAC Validation (AID 624146); also: nearly all actives have a fitted effect of over 60% in size; also: potency is read from the fitted curve at half-maximal effect;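 as to activity change, negative = inhibition: glutamate product detected by oxidase and peroxidase coupled Amplex red fluorescence gain; % is scaled to controls: 0 for no effect and ±100 for the full control effect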", "settings": "glutaminase enzyme activity inhibition; series mostly up to 46.1 µM; activity change, negative = inhibition: at the top concentration", "in_short": "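Read-out is an Amplex red fluorescence increase coupled through glutamate oxidase and HRP, measured before and after 30 min room-temperature incubation. hKGA is in 45 mM KH2PO4 (pH 8.2) with 0.02% Tween-20; glutamine added as 1mM solution.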", "units": {"activity change, negative = inhibition": "%"}}
{"smiles": "CC(C)NCC(O)COc1ccc(CC(N)=O)cc1", "note": "(stereo not given)", "activity change, negative = inhibition": -5.46}
{"smiles": "CC(C)NC[C@H](O)COc1cccc2ccccc12", "activity change, negative = inhibition": 36.8}
{"smiles": "Oc1ccc(/C=C/c2ccc(/C=C/c3ccc(O)cc3)c(Br)c2)cc1", "Potency": "7.08 µM (active)"}
{"smiles": "O=C(O)/C=C/c1ccc(O)c(O)c1", "Potency": "2 µM (active)"}
{"smiles": "CN(C)CCCc1cc(C(=O)Nc2ccc(-c3ccncc3)cc2)ccc1O", "activity change, negative = inhibition": 4.39}
{"smiles": "CNCCc1cnc(CCC(c2ccccc2)c2ccccc2)[nH]1", "activity change, negative = inhibition": -28.7}
{"smiles": "CC[n+]1c(/C=C/C=C2/N(C)c3ccccc3C2(C)C)sc2ccccc21", "Potency": "11.2 µM (active)"}
{"smiles": "Cc1nc2n(c(=O)c1CCN1CCC(c3noc4cc(F)ccc34)CC1)CCCC2O", "note": "(stereo not given)", "activity change, negative = inhibition": -26.1}
{"smiles": "O=c1cc(-c2ccccc2F)[nH]c2cc3c(cc12)OCO3", "activity change, negative = inhibition": -5.05}
{"smiles": "O=c1cc(-c2ccccc2)[nH]c2nc(Cl)ccc12", "activity change, negative = inhibition": -5.57}
{"smiles": "Brc1c(Br)c(Br)c2[nH]cnc2c1Br", "activity change, negative = inhibition": 2.84}
{"smiles": "C=C1C[C@@]23CC[C@H]4[C@@](C)(CCC[C@@]4(C)C(=O)OC4OC(CO)C(O)C(O)C4O)[C@@H]2CC[C@]1(OC1OC(CO)C(O)C(O)C1OC1OC(CO)C(O)C(O)C1O)C3", "note": "(stereo not given in full)", "activity change, negative = inhibition": -8.2}
{"smiles": "O=c1oc(Cl)c(Cl)c2ccccc12", "activity change, negative = inhibition": -24.3}
{"smiles": "COc1ccc(-c2cc3ncc(C)n3c(Nc3ncccc3C(N)=O)n2)cc1OC", "activity change, negative = inhibition": -11.9}
{"smiles": "C[C@](Cc1ccc(O)c(O)c1)(NN)C(=O)O", "Potency": "1.58 µM (active)"}
{"system": "not listed separately", "assay": "qHTS of Trypanosoma Brucei Inhibitors: LOPAC Validation (AID 624147); also: 0% is about no effect", "settings": "purified enzyme assay, luminescence, 45 min; series mostly up to 57.5 µM; activity change, negative = inhibition: at the top concentration", "in_short": "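Readout: single end-point luminescence (Kinase-Glo Plus, 10 min). Reaction conditions were TbPYK/substrate plus 130 uM ADP, 45 min at RT, pH 7.2 TEA buffer. No-enzyme wells served as controls, and data were normalized before concentration-response fitting.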", "units": {"activity change, negative = inhibition": "%"}}
{"smiles": "C[C@H](O)C(=O)C1=Nc2c(nc(N)[nH]c2=O)NC1", "activity change, negative = inhibition": -6.62}
{"smiles": "N#Cc1cc([N+](=O)[O-])c2sc(C(N)=O)[n+]([O-])c2c1", "activity change, negative = inhibition": -8.37}
{"smiles": "N=C(N)c1ccccc1", "activity change, negative = inhibition": -12.1}
{"smiles": "CN(C)CCC(c1ccc(Br)cc1)c1ccccn1", "note": "(stereo not given)", "activity change, negative = inhibition": -3.75}
{"smiles": "CCCCCCN(CCCCCC)C(=O)Cc1c(-c2ccc(F)cc2)[nH]c2ccccc12", "activity change, negative = inhibition": -13.7}
{"smiles": "CCc1ccc2c(-c3cccc(Cl)c3)nc(=O)n(CC)c2n1", "activity change, negative = inhibition": -11.6}
{"smiles": "COc1ccc(CCn2nnnc2C2(c3ccc(C)cc3)CC2)cc1", "activity change, negative = inhibition": -5.33}
{"smiles": "c1ccc(C(NCc2cccnc2)(c2ccccc2)c2ccccc2)cc1", "activity change, negative = inhibition": -2.72}
{"smiles": "C=CCN1CCc2cc(O)c(O)cc2C(c2ccccc2)C1", "note": "(stereo not given)", "activity change, negative = inhibition": -8.8}
{"smiles": "Nc1ncnc2c1nc(Br)n2C1OC2COP(=O)(O)O[C@@H]2C1O", "note": "(stereo not given in full)", "activity change, negative = inhibition": 1.54}
{"smiles": "Cn1cc(C(=O)OCC2CCN(CCNS(C)(=O)=O)CC2)c2ccccc21", "activity change, negative = inhibition": -11.8}
{"smiles": "Nc1nc2c(cnn2CCc2ccccc2)c2nc(-c3ccco3)nn12", "activity change, negative = inhibition": -6.49}
{"smiles": "O=C(N[C@@H](Cc1ccccc1)C(=O)CCl)OCc1ccccc1", "activity change, negative = inhibition": 5.91}
{"smiles": "CN1Cc2sccc2C(c2ccc(O)c(O)c2)C1", "note": "(stereo not given)", "activity change, negative = inhibition": -10.4}
{"smiles": "Nc1ncnc2c1c(-c1ccc(Oc3ccccc3)cc1)cn2C1CCCC1", "activity change, negative = inhibition": -4.98}
{"smiles": "CCCCCCCC/C=C\\CCCCCCCC(=O)NCCc1ccc(O)c(O)c1", "activity change, negative = inhibition": -7.98}
{"smiles": "COc1cc(/C=C(\\C#N)C(=O)Nc2nnc(C(F)(F)F)s2)ccc1OCc1ccc(C(F)(F)F)cc1C(F)(F)F", "activity change, negative = inhibition": -6.8}
{"smiles": "O=C1Nc2ccc(I)cc2/C1=C/c1cc(Br)c(O)c(Br)c1", "activity change, negative = inhibition": -6.77}
{"smiles": "CN1CCc2cc(Cl)c(O)cc2[C@@H](c2ccccc2)C1", "activity change, negative = inhibition": -8.41}
{"smiles": "NCC(O)C1CCCCCCC1", "note": "(stereo not given)", "activity change, negative = inhibition": -6.22}
